Screens deposited in PubChem by National Center for Advancing Translational Sciences (NCATS).
Only some compounds are listed: those with a hit (about 7.9% of all), similar ones and a draw of the others.
HT1080 IDH1KD tx = toxicity to HT-1080 IDH1 knockdown cells (counter line). 360,000 compounds, 2% hits. HT-1080 IDH1 knockdown viability, ATP luminescence, 48 h. Potency, µM (series often up to 46.1 µM), for the others: top-dose activity, negative = toxicity, actives largely listed as cytotoxic;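 also: 0% = DMSO wells and -100% = cell-free medium wells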
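IDH1KD HT-1080 cells, 750/well, RPMI + 5% FBS; compound pinned after 2 h settling; 48 h, 37 °C; CellTiter-Glo luminescence; % activity normalised to DMSO and no-cell wells; curves fitted, classed by r2 and efficacy.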
HT1080NT lethal = kills 2HG-producing HT-1080-NT fibrosarcoma cells. HT-1080-NT fibrosarcoma viability, CellTiter-Glo ATP luminescence, 48 h. Potency, µM (top dose mostly 46.1 µM), for inactives: at the highest dose activity, negative = less viability, hits mostly cytotoxic. 360,000 compounds, 1.6% hits. AID 686970;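 also: NT is the 2HG producing partner of a matched IDH1 knockdown line; 0% = DMSO-treated cells and -100% = media-only wells without cells; nearly all actives have a fitted effect of over 55% in size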
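HT-1080-NT fibrosarcoma cells (2HG-overproducing), 750 cells/well in RPMI with 5% FBS, dosed after 2 h and incubated 48 h at 37C. CellTiter-Glo luminescence normalized to DMSO and no-cell wells; concentration-response curves fitted and classed.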
SW480 rerep = inducers of DNA re-replication in SW480 colon cancer cells | 340,000 compounds, 1.8% hits | SW480 DNA re-replication, Hoechst DNA content imaging, 48 h | Potency, µM (doses to about 46.1 µM), inactives show at the top dose re-replication activation, most hits filed as activators; also: % of control where 0% means no effect; nearly all actives have a fitted effect of over 55% in size
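Readout is total intensity of Hoechst-stained nuclei, excited at 405 nm and collected at 500-530 nm. Compound treatment lasted 48 hr at 37 C in 5% CO2 before staining.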
MCF10A rereplic = DNA re-replication induction in MCF 10a cells; AID 624296; MCF 10A DNA re-replication, Hoechst nuclear intensity, 48 h; 350,000 compounds, 2.9% hits; Potency, µM (titrated, usually from 46.1 µM), for the others: at the top dose activity, positive = re-replication, usual class: activators; also: % of control where 0% means no effect; nearly all actives have a fitted effect of over 50% in size
KB-V1 MDR tox = KB-V1 MDR subline cytotoxicity; Potency, µM (highest dose often 46.1 µM), actives largely listed as cytotoxic; KB-V1 MDR cells viability, CellTiter-Glo, 72 h; AID 1347076; 400,000 compounds, 3.4% hits; also: % is scaled to controls: 0 for no effect and ±100 for the full control effect; nearly all actives have a fitted effect of over 60% in size
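Compound-treated KB-V1 multidrug-resistant cells, 72 h, 37 degrees C; viability by CellTiter-Glo. Fitted qHTS curves give the values.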
KB-3-1 tox = kills parental KB-3-1 adenocarcinoma cells; Potency, µM (titrated, usually from 46.1 µM), usual class: cytotoxic; KB-3-1 viability, CellTiter-Glo ATP luminescence, 72 h; 400,000 compounds, 1.4% hits; also: % is scaled to controls: 0 for no effect and ±100 for the full control effect; nearly all actives have a fitted effect of over 60% in size
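Using CellTiter-Glo luminescence, growth of non-resistant KB-3-1 adenocarcinoma cells is assessed 72 h after pin-tool compound addition at 37 °C. Normalized responses across the concentration series yield fitted curves.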
The depositor's hits bear a star; i = inactive; ? = inconclusive; · = no result shown. Calls follow the shape of the dose curve; as a rule, active = well fitted curve in the direction sought with a large enough effect; inconclusive = small, poorly fitted or top-dose-only effect, or another doubt; inactive = no such curve, though single readings can be large; an effect the other way counts as inactive or inconclusive. Potency is read from the fitted curve at half-maximal effect.

SMILES | HT1080 IDH1KD tx | HT1080NT lethal | SW480 rerep | MCF10A rereplic | KB-V1 MDR tox | KB-3-1 tox
Cc1ccccc1N(CC(=O)NCCSC1CCCCC1)S(=O)(=O)c1ccccc1 | 5% | 4% | -2% | 20% | 10µM* | ?
Cc1ccc2c(c1)NC(c1cccnc1)=NC(c1ccc(F)cc1)=N2 | · | · | · | · | i | ?
Cc1ccc(NC(=S)NCC2CCN(C(C)c3ccccc3)C2)cc1 (stereo unspecified) | -3% | -28% | 0% | 5% | i | i
COc1ccc(C2c3c(ncn(Cc4ccco4)c3=N)Oc3ccc4ccccc4c32)cc1 (stereo unspecified) | ? | 21µM* | ? | ? | ? | ?
CC(C)COC(=O)N1CCCCC1c1cc(C(=O)Nc2ccc3c(c2)OCO3)no1 (stereo unspecified) | -17% | -26% | · | · | i | i
CN(C)CCCNC(=O)CC1C[C@H](C(=O)N2CCCCC2)[C@@]2(CCc3ccccc3)c3[nH]c4ccccc4c3CCN2C1=O (stereo partly specified) | 9% | 7% | -6% | -3% | i | i
COc1ccccc1-c1nnc(SC(C)C(=O)Nc2ccc(C(N)=O)cc2)o1 (stereo unspecified) | 17% | 10% | 3% | -1% | i | i
O=C1CCCC2=C1C(c1cccc(O)c1)c1c(ccc3ncccc13)N2 (stereo unspecified) | -30% | -10% | ? | 18µM* | i | i
CCn1c2ccccc2c2cc(/C=N/NC(=O)c3cc(O)cc(O)c3)ccc21 | ? | ? | -2% | ? | i | ?
Cc1nc2ccc(NC(=O)c3ccc(Cl)c(NC(=O)c4cccs4)c3)cc2s1 | -18% | -15% | -8% | 2% | 23µM* | i
NNC(=O)c1[nH]c2ccccc2c1-c1ccccc1 | 1.3µM* | ? | 9.2µM* | ? | i | ?
Cc1[nH]n(-c2ccc(Cl)cc2)c(=O)c1C(=O)c1ccccc1 | ? | -28% | -20% | 4.6µM* | 13µM* | 13µM*
CCCN1CCN(C(=O)c2oc3c(Cl)cccc3c2C)CC1 | -1% | -15% | -1% | 22% | ? | i
COc1cc(-c2nc3ccc(C)cn3c2NCc2ccccc2)ccc1-c1cccc(Cl)c1 | -11% | ? | ? | ? | i | i
COC(=O)c1ccc(CSc2nc3c([nH]c4ccccc43)c(=O)n2-c2cccc(Cl)c2)o1 | · | · | · | · | i | i
N#Cc1cnn(-c2ccc([N+](=O)[O-])cc2[N+](=O)[O-])c1N | -29% | -2% | · | · | ? | 18µM*
N#Cc1ccc(NC(=O)COC(=O)C2Cc3ccccc3CN2C(=O)c2ccccc2)cc1 (stereo unspecified) | 1% | -16% | 5% | 13% | i | i
CCOC(=O)c1c(NC(=O)COc2ncnc3sccc23)sc2c1CCC2 | ? | ? | -1% | 25% | 3.3µM* | i
O=C(CN(Cc1ccccc1F)S(=O)(=O)c1ccc(Cl)cc1)NCCC1=CCCCC1 | ? | ? | -1% | ? | 6.5µM* | ?
COc1ccc2c(c1)[nH]c1c(=O)n(/N=C/C3C(C)C=C(C)CC3C)c(=O)[nH]c12 (stereo unspecified) | 0% | -22% | 5% | ? | i | i
O=C(CSc1nnc(SCc2cccc3ccccc23)s1)N/N=C/c1c[nH]c2ccccc12 | ? | -19% | -70% | 17% | i | i
Clc1ccc(/C=C/c2nc3ccccc3[nH]2)c(Cl)c1 | ? | 15µM* | ? | 16µM* | ? | i
Cc1[nH]c2ccccc2c1N=Nc1ccc(F)cc1 | ? | 21µM* | 0% | -4% | i | i
COC(=O)CNC(c1ccccc1)c1cc(Br)ccc1NC(=O)CCN1CCOCC1 (stereo unspecified) | ? | -22% | ? | 18µM* | ? | i
Cc1cc(C(O)c2ncc(-c3cccc4ccccc34)[nH]2)ccc1F (stereo unspecified) | -14% | ? | · | · | i | i
SMILES | HT1080 IDH1KD tx | HT1080NT lethal | SW480 rerep | MCF10A rereplic | KB-V1 MDR tox | KB-3-1 tox
Clc1ccc(-c2nc(NCCN3CCOCC3)c3ccccc3n2)cc1 | ? | ? | ? | ? | 4.1µM* | i
COc1cc(C(=O)Nc2nnc(Cc3ccccc3)s2)cc(OC)c1OC | 10µM* | ? | ? | ? | i | i
CC(C)c1ccc(NC(=O)CSc2nnc(-c3ccccn3)n2C)cc1 | 13% | 2% | -13% | -2% | 5.2µM* | i
Cc1csc(N=Nc2ccc(N(C)C)cc2)[n+]1[O-] | ? | ? | · | · | i | ?
CCCCOc1ccccc1C1CC(=O)Nc2cc(OC)c(OC)cc21 (stereo unspecified) | · | · | · | · | i | i
O=C(N/N=C/c1ccc(O)cc1)c1[nH]c2ccc(Br)cc2c1-c1ccccc1 | 4.1µM* | 4.6µM* | 7.3µM* | ? | i | 7.3µM*
CCCCn1nc(NC(=O)c2cccs2)c2cc3ccccc3nc21 | ? | ? | ? | ? | 26µM* | ?
O=C(Cc1cccc2ccccc12)Nc1nc2ccccc2[nH]1 | 13µM* | 13µM* | ? | 0% | 18µM* | i
CC1=CC(C)(C)N(S(=O)(=O)c2ccc(C)cc2)c2ccc(C)cc21 | 6.3µM* | 3.2µM* | 7% | -2% | ? | 6.5µM*
COc1ccc(-c2cn3nc(N4CCCC(C(=O)NCc5ccccc5Cl)C4)sc3n2)cc1 (stereo unspecified) | · | · | · | · | i | i
Oc1c(CN2CCOCC2)cc(COCc2ccccc2)c2cccnc12 | 13µM* | ? | 3.7µM* | ? | ? | ?
CC(=O)c1c(C)oc2ccc(N(C(C)=O)S(=O)(=O)c3cccc4cccnc34)cc12 | 26µM* | ? | ? | 9% | ? | ?
Cc1ccccc1C(=O)Nc1ccc2oc(-c3ccc(Cl)c(Cl)c3)nc2c1 | · | · | · | · | ? | i
COc1cc2c(cc1NC(=O)CSc1nc3ccc(C)cc3[nH]1)oc1ccccc12 | · | · | 14% | 5.2µM* | · | ·
O=C1CC2C(CCC23OCCO3)c2ccc3ccccc3c21 (stereo unspecified) | -1% | 5% | 0% | 21% | i | i
CC(Oc1ccc(Br)cc1)C(=O)Nc1ccncc1 (stereo unspecified) | -15% | ? | 0% | 3% | i | i
